Values without a mark were called inactive. Inconclusive results are not listed. Where a call stands in place of a potency, no number is given. The source made the active and inactive calls. Unless noted, calls come from the whole dose curve; as a rule, active = well fitted curve in the direction sought with a large enough effect in the repeat runs; inconclusive = weak or mixed curves; inactive = no such curve, though single readings can be large; an effect the other way counts as inactive or inconclusive.
Tests used:
[1] = qHTS assay to identify small molecule agonists of the sonic hedgehog signaling (Shh) pathway (AID 1259368; calls by dose curve;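 note: NIH/3T3-derived 3T3Gli1-Luc cells carrying a stable Gli1-driven firefly luciferase reporter; nearly all actives have a fitted effect of over 15% in size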); settings: NIH/3T3 Gli1-Luc reporter, luciferase, 24 h; series mostly up to 92.4 µM
In short: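 Read-out: firefly luciferase luminescence from a Gli1 response element reporter stably integrated in NIH/3T3-derived 3T3Gli1-Luc cells, measured 30 min at room temperature after reagent addition. Compound exposure lasted 24 hr at 37 C, 5% CO2.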

[2] = qHTS assay to identify small molecule antagonists of the sonic hedgehog signaling (Shh) pathway (AID 1259369; calls by dose curve; note: nearly all actives have a fitted effect of over 45% in size; note: potency is the fitted concentration of half-maximal effect); settings: NIH/3T3 Gli1-Luc reporter, Shh antagonist, luminescence 24 h; series mostly up to 92.4 µM
In short: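 Luminescence readout: firefly Luc under Gli1 response element in 3T3Gli1-Luc cells (NIH/3T3 clone). Antagonist mode, stimulation by conditioned medium; compound exposure 24hr at 37 C, 5% CO2.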

[3] = biological target: Estrogen receptor beta (Homo sapiens) (UniProt Q92731); assay: qHTS assay to identify small molecule agonists of the estrogen receptor beta (ER-beta) signaling pathway (AID 1259377; active = well fitted activation curve with a large enough effect in the signal ratio in the repeat runs, not every such curve was filed as active; the % refers to the signal ratio); settings: ER-beta-UAS-bla HEK293T, beta-lactamase FRET ratio, 16 h; series mostly up to 92.4 µM
In short: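 Read-out: beta-lactamase FRET fluorescence. Cell line: ER-beta-UAS-bla HEK293T in 2% charcoal-stripped FBS. Exposure: 16 hr at 37C. Substrate step: 2 h at room temperature.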

[4] = biological target: Estrogen receptor beta (Homo sapiens) (UniProt Q92731); assay: qHTS assay to identify small molecule antagonists of the estrogen receptor beta (ER-beta) signaling pathway (AID 1259378; active = well fitted inhibition curve with a large enough effect in the signal ratio in the repeat runs, not every such curve was filed as active; the % refers to the signal ratio; note: potency is the fitted concentration of half-maximal effect); settings: ER-beta-UAS-bla HEK293T, beta-lactamase FRET ratio, 16 h; series mostly up to 92.4 µM
In short: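 ER-beta-UAS-bla HEK293T cells in 2% charcoal-stripped FBS medium treated with compound plus 1nM final 17-beta-estradiol for 16 hr at 37C. Beta-lactamase reporter read by FRET substrate fluorescence after 2 hours at room temperature.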

[5] = qHTS assay to identify small molecule agonists of the androgen receptor (AR) signaling pathway in the presence of an antagonist - cell viability counter screen (AID 1259379); settings: MDA-kb2 viability, CellTiter-Fluor, 16 h; series mostly up to 92.4 µM; note: nearly all actives have a fitted effect of over 25% in size; note: potency is the fitted concentration of half-maximal effect
In short: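 Viability counter screen: CellTiter-Fluor fluorescence, measured in the same wells as the luciferase read-out. MDA-kb2 cells, 3,000/well, with nilutamide at 3.0uM final and compounds at 15 concentrations, 16 hr at 37C, 0% CO2.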

[6] = qHTS assay to identify small molecule agonists of the estrogen receptor beta (ER-beta) signaling pathway - cell viability counter screen (AID 1259380); settings: ER-beta-bla HEK293T viability, CellTiter-Glo luminescence, 16 h; series mostly up to 92.4 µM; note: nearly all actives have a fitted effect of over 30% in size; note: potency is the fitted concentration of half-maximal effect
In short: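 Luminescence read-out (CellTiter-Glo, 30 min, room temp) taken in the same wells as the beta-lactamase reporter assay; ER-beta-UAS-bla HEK293T cells exposed to DMSO-dissolved compounds for 16 hr at 37C in 2% charcoal-stripped FBS medium.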

[7] = qHTS assay to identify small molecule antagonists of the estrogen receptor beta (ER-beta) signaling pathway - cell viability counter screen (AID 1259382); settings: ER-beta-UAS-bla HEK293T viability, CellTiter-Glo luminescence, 16 h; series mostly up to 92.4 µM; note: nearly all actives have a fitted effect of over 55% in size
In short: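 Luminescent ATP read-out (CellTiter-Glo, 30 min, RT) taken in the same wells as the bla reporter assay. HEK293T ER-beta-UAS-bla cells in 2% charcoal-stripped FBS were exposed to compounds with 1nM E2 for 16 hr at 37C.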

[8] = biological target: Estrogen receptor (Homo sapiens) (UniProt P03372); assay: qHTS assay to identify small molecule agonists of the estrogen receptor alpha (ER-alpha) signaling pathway in the presence of an antagonist (AID 1259383; calls by dose curve; note: top concentration of the series differs between compounds; nearly all actives have a fitted effect of over 15% in size); settings: VM7Luc4E2 cells, ERE-luciferase, +ICI-182,780, 22 h; series mostly up to 92.4 µM
In short: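 Luciferase luminescence (ONE-Glo, 30min at room temperature) measured in VM7Luc4E2 cells after 22hr compound exposure at 15 concentrations, with 10.0nM ICI-182,780 final present; cells express endogenous ER-alpha and carry four EREs upstream of luciferase.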

[9] = qHTS assay to identify small molecule agonists or antagonists of the thyroid stimulating hormone receptor (TSHR) signaling pathway - wild type cell line counter screen (AID 1259384; calls by dose curve); settings: HEK293 wild type, cAMP HTRF counter-screen, active compounds read high; series mostly up to 92.4 µM
In short: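 Wild-type Hek293 cells, 800/well, 18 h at 37C, then compound with Ro20-1724 for 30 min RT. cAMP by HTRF (cAMP-d2/anti-cAMP cryptate), 1 h RT, fluorescence read. 15 concentrations, triplicates.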

[10] = qHTS assay to identify small molecule agonists of the estrogen receptor alpha (ER-alpha) signaling pathway in the presence of an antagonist - cell viability counter screen (AID 1259386); settings: VM7Luc4E2 viability, CellTiter-Fluor fluorescence, 22 h; series mostly up to 92.4 µM;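 note: cells exposed to compounds for 22 h at 37 °C before the viability read; nearly all actives have a fitted effect of over 30% in size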; note: potency is the fitted concentration of half-maximal effect
In short: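 Read-out: CellTiter-Fluor fluorescence after 1hr reagent incubation, measured in the same wells as the luciferase readout. VM7Luc4E2 cells were exposed to 15 compound concentrations with 10.0nM ICI-182,780 for 22hr at 37C.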

[11] = biological target: Progesterone receptor (Homo sapiens) (UniProt P06401); assay: qHTS assay to identify small molecule agonists of the progesterone receptor (PR) signaling pathway (AID 1346784; calls by dose curve; note: nearly all actives have a fitted effect of over 30% in size); settings: PR-UAS-bla HEK293T, beta-lactamase FRET ratio, 16 h; series mostly up to 92.4 µM
In short: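 Compounds were tested for PR agonism in HEK 293T cells bearing a beta-lactamase gene under UAS control. Treatment lasted 16 hr at 37C; signal came from fluorescence of a FRET substrate.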

[12] = qHTS assay to identify small molecule antagonists of the progesterone receptor (PR) signaling pathway - cell viability counter screen (AID 1346798); settings: PR-UAS-bla HEK293T viability, CellTiter-Glo luminescence, 16 h; series mostly up to 92.4 µM; note: nearly all actives have a fitted effect of over 50% in size
In short: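 Following a 4 hr attachment, PR-UAS-bla HEK293T cells in charcoal-stripped FBS medium were exposed to compounds with R5020 for 16 hr; CellTiter-Glo was added and luminescence read after 30 min at room temperature.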

[13] = qHTS assay to identify small molecule antagonists of the TGF-beta/Smad signaling pathway - cell viability counter screen (AID 1346824); settings: SBE-bla HEK293T viability, CellTiter-Glo luminescence; series mostly up to 76.8 µM; note: nearly all actives have a fitted effect of over 50% in size
In short: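 SBE-bla HEK 293T cells, incubated overnight, then compound plus 0.25 ng/mL TGF-beta1 (stock added) for 5 hr at 37 C. Viability was read in the same wells by CellTiter-Glo luminescence after 30 min at room temperature.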

[14] = qHTS assay to identify small molecule agonists of the TGF-beta/Smad signaling pathway (AID 1346859; active = well fitted activation curve with a large enough effect in the signal ratio in the repeat runs, not every such curve was filed as active; the % refers to the signal ratio); settings: SBE-bla HEK293T, TGF-beta/Smad beta-lactamase reporter, 5 h; series mostly up to 76.8 µM
In short: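 Each well held 4,000 SBE-bla HEK 293T cells incubated overnight before compound addition; 5 hr later the cleavable FRET substrate went on for 2 hr at room temperature, and fluorescence was read at two emissions.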

[15] = biological target: Thyrotropin-releasing hormone receptor (Homo sapiens) (UniProt P34981); assay: qHTS assay to identify small molecule antagonists of the thyrotropin-releasing hormone receptor (TRHR) signaling pathway (AID 1346877; active = well fitted inhibition curve with a large enough effect in the repeat runs, not every such curve was filed as active); settings: TRHR-HEK293, TRH-induced calcium fluorescence, antagonist mode; series mostly up to 51.3 µM
In short: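 HEK293/TRHR cells, 18 h, 37 °C; Ca2+ dye 2 h; cpd 5 min RT; TRH 1 nM final; fluorescence read 3 min, 1 s intervals; 15 concs, triplicate.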

[16] = biological target: Thyrotropin receptor (Homo sapiens) (UniProt P16473); assay: qHTS assay to identify small molecule antagonists of the thyroid stimulating hormone receptor (TSHR) signaling pathway (AID 1259385; calls by dose curve; note: nearly all actives have a fitted effect of over 20% in size); settings: TSHR-HEK293 cAMP HTRF, TSH-stimulated antagonist mode; series mostly up to 92.4 µM
In short: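 TSHR-HEK293 cells (800/well) plated 18 h, then compounds with Ro20-1724 and TSH at 1.5 ng/mL final, 30 min at room temperature. cAMP quantified by HTRF (cAMP-d2/anti-cAMP-cryptate, 1 h); 15 concentrations in triplicate.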

[17] = qHTS assay to identify small molecule agonists of the TGF-beta/Smad signaling pathway - cell viability counter screen (AID 1346829); settings: SBE-bla HEK293T viability, CellTiter-Glo luminescence, 5 h; series mostly up to 76.8 µM; note: top concentration of the series differs between compounds; nearly all actives have a fitted effect of over 45% in size
In short: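 Cytotoxicity counter screen: CellTiter-Glo luminescence (30 min, room temperature) measured in the SBE-bla HEK 293T reporter wells after 5 hr compound treatment at 37 C and the 2 hr substrate step.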

[18] = biological target: Progesterone receptor (Homo sapiens) (UniProt P06401); assay: qHTS assay to identify small molecule antagonists of the progesterone receptor (PR) signaling pathway (AID 1346795; active = well fitted inhibition curve with a large enough effect in the signal ratio in the repeat runs, not every such curve was filed as active; the % refers to the signal ratio); settings: PR-UAS-bla HEK293T, beta-lactamase FRET ratio, 16 h; series mostly up to 92.4 µM
In short: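 In HEK293T cells bearing the PR-UAS-bla reporter, compound effects on promegestone-driven (1 nM) beta-lactamase expression are assessed after 16 hr using a fluorescent FRET substrate incubated 2 hr at room temperature.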

[19] = qHTS assay to identify small molecule agonists of the progesterone receptor (PR) signaling pathway - cell viability counter screen (AID 1346799; calls by dose curve; note: nearly all actives have a fitted effect of over 45% in size); settings: PR-UAS-bla HEK293T viability, CellTiter-Glo luminescence, 16 h; series mostly up to 92.4 µM
In short: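 Here, 3,000 PR-UAS-bla HEK293T cells per well were treated with compounds for 16 hr after a 6 hr preincubation at 37C and 5% CO2; cell viability is the CellTiter-Glo luminescence signal.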

Sequence of Estrogen receptor (Homo sapiens) (P03372 whole entry, looked up): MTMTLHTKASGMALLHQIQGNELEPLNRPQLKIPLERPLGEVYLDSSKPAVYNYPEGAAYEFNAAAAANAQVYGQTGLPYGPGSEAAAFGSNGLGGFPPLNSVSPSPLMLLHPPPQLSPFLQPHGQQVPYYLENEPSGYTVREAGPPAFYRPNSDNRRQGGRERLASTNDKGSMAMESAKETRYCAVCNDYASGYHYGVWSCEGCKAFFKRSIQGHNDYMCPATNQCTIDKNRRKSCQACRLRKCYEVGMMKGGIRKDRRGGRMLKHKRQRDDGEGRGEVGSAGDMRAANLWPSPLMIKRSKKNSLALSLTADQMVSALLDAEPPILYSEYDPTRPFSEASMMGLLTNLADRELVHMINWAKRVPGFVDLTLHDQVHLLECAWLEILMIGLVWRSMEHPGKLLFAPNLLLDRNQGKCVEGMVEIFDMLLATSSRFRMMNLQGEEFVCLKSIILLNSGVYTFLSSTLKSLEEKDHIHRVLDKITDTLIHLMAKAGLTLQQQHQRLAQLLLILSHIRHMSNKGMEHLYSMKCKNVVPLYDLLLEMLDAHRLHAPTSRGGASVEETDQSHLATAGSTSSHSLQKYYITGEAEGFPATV
Sequence of Progesterone receptor (Homo sapiens) (P06401 whole entry, looked up): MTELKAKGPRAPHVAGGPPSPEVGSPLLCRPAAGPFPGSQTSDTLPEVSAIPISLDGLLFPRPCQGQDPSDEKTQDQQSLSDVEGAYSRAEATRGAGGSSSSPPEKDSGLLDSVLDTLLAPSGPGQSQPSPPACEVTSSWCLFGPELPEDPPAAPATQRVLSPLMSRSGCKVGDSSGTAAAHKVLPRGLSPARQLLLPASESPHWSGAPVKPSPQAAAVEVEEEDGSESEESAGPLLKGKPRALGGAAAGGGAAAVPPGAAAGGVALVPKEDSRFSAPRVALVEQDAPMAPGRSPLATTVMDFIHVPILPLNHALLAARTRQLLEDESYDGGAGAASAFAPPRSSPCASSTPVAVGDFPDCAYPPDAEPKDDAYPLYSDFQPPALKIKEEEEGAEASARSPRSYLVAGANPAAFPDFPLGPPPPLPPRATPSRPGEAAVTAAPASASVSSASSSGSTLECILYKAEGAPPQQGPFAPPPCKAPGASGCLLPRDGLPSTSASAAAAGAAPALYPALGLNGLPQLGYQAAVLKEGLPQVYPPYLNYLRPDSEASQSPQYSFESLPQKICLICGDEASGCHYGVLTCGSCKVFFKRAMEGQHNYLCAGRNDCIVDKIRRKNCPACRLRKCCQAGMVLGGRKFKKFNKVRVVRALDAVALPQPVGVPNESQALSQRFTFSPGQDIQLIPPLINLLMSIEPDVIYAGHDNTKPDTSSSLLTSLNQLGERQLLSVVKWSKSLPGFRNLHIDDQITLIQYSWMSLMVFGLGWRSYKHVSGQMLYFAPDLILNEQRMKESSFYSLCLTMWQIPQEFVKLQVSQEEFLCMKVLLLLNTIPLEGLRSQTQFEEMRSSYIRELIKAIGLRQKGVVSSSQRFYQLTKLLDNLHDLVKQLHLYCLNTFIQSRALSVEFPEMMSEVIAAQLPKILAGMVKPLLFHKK
Sequence of Estrogen receptor beta (Homo sapiens) (Q92731 whole entry, looked up): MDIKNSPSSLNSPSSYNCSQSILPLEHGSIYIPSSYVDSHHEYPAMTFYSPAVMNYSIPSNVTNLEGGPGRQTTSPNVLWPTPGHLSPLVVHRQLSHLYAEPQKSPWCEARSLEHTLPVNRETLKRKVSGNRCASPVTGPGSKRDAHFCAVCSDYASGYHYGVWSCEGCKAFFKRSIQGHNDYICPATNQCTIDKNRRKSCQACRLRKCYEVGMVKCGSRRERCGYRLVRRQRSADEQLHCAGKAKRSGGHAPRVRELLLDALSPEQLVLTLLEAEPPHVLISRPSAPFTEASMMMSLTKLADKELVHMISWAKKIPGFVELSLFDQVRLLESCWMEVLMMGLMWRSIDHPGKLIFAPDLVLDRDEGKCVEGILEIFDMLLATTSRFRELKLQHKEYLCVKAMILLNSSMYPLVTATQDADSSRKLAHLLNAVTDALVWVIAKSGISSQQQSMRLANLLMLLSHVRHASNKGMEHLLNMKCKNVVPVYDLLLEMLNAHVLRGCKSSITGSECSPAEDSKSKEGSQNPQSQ
Sequence of Thyrotropin receptor (Homo sapiens) (P16473 whole entry, looked up): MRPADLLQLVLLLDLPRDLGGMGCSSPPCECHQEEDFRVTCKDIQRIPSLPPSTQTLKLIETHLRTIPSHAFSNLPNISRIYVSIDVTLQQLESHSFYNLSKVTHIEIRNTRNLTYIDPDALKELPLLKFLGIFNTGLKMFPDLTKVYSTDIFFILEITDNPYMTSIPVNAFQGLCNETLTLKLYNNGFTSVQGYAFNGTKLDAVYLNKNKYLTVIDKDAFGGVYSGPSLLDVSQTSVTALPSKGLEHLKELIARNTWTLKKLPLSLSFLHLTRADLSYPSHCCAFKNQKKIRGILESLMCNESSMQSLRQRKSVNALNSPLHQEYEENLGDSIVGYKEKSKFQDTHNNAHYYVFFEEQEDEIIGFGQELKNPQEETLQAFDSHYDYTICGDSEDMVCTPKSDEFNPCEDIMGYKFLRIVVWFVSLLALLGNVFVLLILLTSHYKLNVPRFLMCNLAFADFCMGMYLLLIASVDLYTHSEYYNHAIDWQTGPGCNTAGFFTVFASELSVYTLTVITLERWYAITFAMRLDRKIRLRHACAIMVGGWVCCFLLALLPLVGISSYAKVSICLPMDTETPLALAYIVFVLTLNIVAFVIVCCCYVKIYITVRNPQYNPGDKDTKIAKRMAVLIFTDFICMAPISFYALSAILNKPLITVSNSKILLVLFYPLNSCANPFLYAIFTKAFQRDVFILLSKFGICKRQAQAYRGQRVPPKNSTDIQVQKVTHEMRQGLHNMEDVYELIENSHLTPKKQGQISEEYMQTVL
Sequence of Thyrotropin-releasing hormone receptor (Homo sapiens) (P34981 whole entry, looked up): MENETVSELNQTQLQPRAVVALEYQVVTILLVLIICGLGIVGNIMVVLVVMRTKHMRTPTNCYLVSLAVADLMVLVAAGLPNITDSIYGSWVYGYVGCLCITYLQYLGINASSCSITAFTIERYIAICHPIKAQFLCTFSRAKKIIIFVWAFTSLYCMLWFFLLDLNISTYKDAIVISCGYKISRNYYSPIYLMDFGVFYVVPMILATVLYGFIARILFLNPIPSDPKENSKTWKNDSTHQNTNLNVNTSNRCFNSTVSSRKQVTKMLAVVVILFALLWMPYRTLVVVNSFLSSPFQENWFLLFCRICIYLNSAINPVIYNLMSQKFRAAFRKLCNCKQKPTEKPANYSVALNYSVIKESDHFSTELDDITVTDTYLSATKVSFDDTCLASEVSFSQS

CO/C=C(/C(=O)OC)c1ccccc1COc1cccc(C(F)(F)F)n1
Potency [1]: inactive | Potency [2]: 544 nM (active) | Potency [3]: inactive | Potency [4]: 3.85 µM (active) | Potency [5]: 5.44 µM (active) | Potency [6]: 4.85 µM (active) | Potency [7]: inactive | Potency [8]: inactive | outcome [9]: inactive | Potency [10]: 8.63 µM (active) | Potency [11]: inactive | Potency [12]: inactive | Potency [13]: inactive | outcome [14]: inactive | Potency [15]: inactive

CC1(C)[C@H](C=C(Cl)Cl)[C@@H]1C(=O)O[C@@H](C#N)c1cccc(Oc2ccccc2)c1
Potency [1]: inactive | Potency [2]: inactive | Potency [3]: inactive | Potency [4]: inactive | Potency [5]: inactive | Potency [6]: inactive | Potency [7]: inactive | Potency [8]: inactive | outcome [9]: inactive | Potency [16]: inactive | Potency [10]: inactive | Potency [12]: inactive | Potency [13]: inactive | Potency [17]: inactive | outcome [14]: inactive | Potency [15]: inactive

ClCc1cccc(Cl)c1
Potency [1]: inactive | Potency [2]: inactive | Potency [3]: inactive | Potency [4]: inactive | Potency [5]: inactive | Potency [6]: inactive | Potency [7]: inactive | Potency [8]: inactive | outcome [9]: inactive | Potency [16]: inactive | Potency [11]: inactive | Potency [18]: inactive | Potency [12]: inactive | Potency [19]: inactive | Potency [13]: inactive | Potency [17]: inactive | outcome [14]: inactive | Potency [15]: inactive

CCC(Cl)CCl (centres undefined)
Potency [1]: inactive | Potency [2]: inactive | Potency [3]: inactive | Potency [4]: inactive | Potency [5]: inactive | Potency [6]: inactive | Potency [7]: inactive | Potency [8]: inactive | outcome [9]: inactive | Potency [16]: inactive | Potency [11]: inactive | Potency [18]: inactive | Potency [12]: inactive | Potency [19]: inactive | Potency [13]: inactive | Potency [17]: inactive | outcome [14]: inactive | Potency [15]: inactive

Cc1ccc(N)cc1C
Potency [1]: inactive | Potency [2]: inactive | Potency [3]: inactive | Potency [4]: inactive | Potency [5]: inactive | Potency [6]: inactive | Potency [8]: inactive | outcome [9]: inactive | Potency [16]: inactive | Potency [10]: inactive | Potency [11]: inactive | Potency [18]: inactive | Potency [12]: inactive | Potency [13]: inactive | Potency [17]: inactive | outcome [14]: inactive | Potency [15]: inactive

C[C@@H]1CC[C@H]2[C@@H](C)C(=O)O[C@@H]3O[C@@]4(C)CC[C@@H]1[C@]32OO4
Potency [1]: inactive | Potency [2]: inactive | Potency [3]: inactive | Potency [4]: inactive | Potency [5]: inactive | Potency [6]: inactive | Potency [7]: inactive | outcome [9]: inactive | Potency [16]: inactive | Potency [10]: inactive | Potency [18]: inactive | Potency [12]: inactive | Potency [19]: inactive | Potency [13]: inactive | Potency [17]: inactive | outcome [14]: inactive | Potency [15]: inactive

Cc1cc(=O)[nH]o1
Potency [1]: inactive | Potency [2]: inactive | Potency [3]: inactive | Potency [4]: inactive | Potency [5]: inactive | Potency [6]: inactive | Potency [7]: inactive | Potency [8]: inactive | outcome [9]: inactive | Potency [16]: inactive | Potency [10]: inactive | Potency [11]: inactive | Potency [18]: inactive | Potency [12]: inactive | Potency [13]: inactive | Potency [17]: inactive | outcome [14]: inactive | Potency [15]: inactive

Source: PubChem BioAssay (Tox21)
